The subject of the assay is Plasmodium falciparum. The assay is described as follows: GSK_TCMDC: Inhibition of Plasmodium falciparum Dd2 in whole red blood cells, using parasite LDH activity as an index of growth. Test compounds present at 2uM. In kind it is functional.
`CCCCNCc1ccc(-c2nc(CN(Cc3ccc(Cl)c(Cl)c3)S(=O)(=O)c3ccc(NC(C)=O)cc3)cs2)cc1.O=C(O)C(F)(F)F` yielded an Inhibition of 20%.
In turn, `O=C(O)C(F)(F)F.c1cc(CN2CCCCC2)cc(-c2cccc(-c3nc4ccccc4[nH]3)c2)c1` yielded an Inhibition of 37%.
For `COc1ccc(CNC2CCN(C)CC2)cc1-c1ccc(S(=O)(=O)NCCc2ccccn2)s1.O=C(O)C(F)(F)F` the value was 12%; for `CS(=O)(=O)Cc1ccc(Nc2ncc(Cl)c(Nc3cccnc3C(N)=O)n2)cc1.Cl`, 97%; for `O=C(O)C(F)(F)F.OCCN1CCN(Cc2ccc(-c3cccc(-c4nc5cc(C(F)(F)F)ccc5[nH]4)c3)cc2)CC1`, 83%.
`CCCN1CCc2c(sc3nc(SCC(=O)Nc4ccc(C)cc4)n(-c4ccc(C)cc4)c(=O)c23)C1` returned an Inhibition of 71%.
Take `COc1ccc2nccc([C@@H](O)CN3CCC(NC(=O)/C=C/c4cccc(C)c4)CC3)c2c1`: the Inhibition came to 28%.
`Cc1cc(N2CCC(NS(=O)(=O)c3cccc4cccnc34)CC2)nc(Nc2cccc(C#N)c2)n1.O=C(O)C(F)(F)F` had an Inhibition of 87%.
Take `Cc1nnc2c(NC(=O)NC(C)C)cc3cc(-c4ccc(CN5CCCCC5)cc4)ccc3n12`: the Inhibition worked out at 8%.
`Cc1cc(SC(C)(C)C)cc2c(Cl)c(C(N)=O)cnc12`: the Inhibition was found to be 98%.
In the case of `COc1ccc(CNC(=O)C2Cc3ccccc3CN2Cc2ccc3ccccc3c2)cc1` (stereo not given), the Inhibition amounted to 84%.
For `CCn1cnc2c(N3CCCS3(=O)=O)cc(C(=O)N[C@@H](Cc3ccccc3)[C@H](O)CNC(C)(C)c3cccc(C(F)(F)F)c3)cc21` the value was 97%; for `CCOC(=O)NC1=NC(C)(C)N(OCCCOc2ccc(C)cc2C)C(NC(=O)OCC)=N1`, 98%.
`CC(C)CN(c1nc(C(=O)NNC(=O)[C@H](CC2CC2)NC(=O)c2cc3cc(OCCN(C)C)ccc3o2)cs1)C1CC1` returned an Inhibition of 97%.
Compound `O=C(CCc1c[nH]cn1)Nc1ccc(-c2ccc(-c3nc4cc(F)ccc4[nH]3)cc2)cc1` came in with an Inhibition of 58%.
In the case of `CN1C(C)(C)CC(NC(=O)c2ccc(-c3nc4cc(Cl)ccc4[nH]3)cc2)CC1(C)C`, the Inhibition was 36%.
For `O=C(NCCCCN1CCC2c3cccc(O)c3CCC21)c1ccc(-c2ccccc2)cc1` (stereo not given) the value was 50%.
In the case of `Cc1[nH]c(C)c(-c2ccc(CCc3ccc(N)cc3)cc2)c(=O)c1Cl`, the Inhibition amounted to 97%.
As for `Clc1nc(Cl)c2c(ccn2Cc2ccccc2)n1`, the Inhibition is listed as 61%.
`O=C(Nc1cc(F)cc(F)c1)N1CCOC(CCN2CCC3(CCc4ccccc43)CC2)(c2ccc(Cl)c(Cl)c2)C1` (stereo not given) had an Inhibition of 86%.
Compound `Clc1ccccc1/C=C/c1cncnc1Nc1ccc2[nH]c(Cc3ccccc3)nc2c1` displayed an Inhibition of 26%.
In turn, `Br.CCCCCCCCn1c2c(c(=N)c3c1CCC3)CCC2` had an Inhibition of 93%.
`O=C(/C=C/c1ccc(Cl)c(Cl)c1)NCCCCCN1CCC(NC(=O)Nc2ccc(OC(F)F)cc2)CC1` came in with an Inhibition of 18%.
Consider `O=C(NC1CCN(Cc2ccc(Cl)cc2)CC1)c1cn(-c2ccccc2)nc1-c1cccnc1`, for which the Inhibition was 9%.
Turning to `O=C(Nc1ccc(-c2ccc(-c3nc4cc(C(F)(F)F)ccc4[nH]3)s2)cc1)c1c[nH]cn1`, the Inhibition amounted to 61%.
Compound `Cc1cc(N[C@@H](CC(C)C)C(=O)NCCc2ccccc2)nc(NCc2ccccc2C)n1.O=C(O)C(F)(F)F` came in with an Inhibition of 74%.
`COc1cc(NCCCCCNc2cc(Cl)nc3ccccc23)nc2ccccc12` displayed an Inhibition of 54%.
The compound `O=C(NCc1cccc(OC(F)(F)F)c1)c1cnc2c(c1)nc(-c1c[nH]c(-c3ccccc3)n1)n2CCc1c[nH]cn1` yielded an Inhibition of 47%.
`O=C(Cc1cccc(O)c1)Nc1ccc(-c2cccc(-c3nc4cc(C(F)(F)F)ccc4[nH]3)c2)cc1`: the Inhibition is reported as 1%.
`COc1cccc(C(=O)Nc2nc3c(s2)CCN(Cc2ccccc2N2CCNCC2)CC3)c1.O=C(O)C(F)(F)F` registered an Inhibition of 11%.
For the compound `COc1cc(CNCCCNc2cc(=O)c3ccccc3[nH]2)c2c(c1)C(C)CN2C(=O)OC(C)(C)C` (stereo not given), the Inhibition is reported as 87%.
For `CCN(CC)c1ccc(NC(=S)NC2CCN(CCCCCNC(=O)/C=C/c3ccc(Cl)c(Cl)c3)CC2)cc1` the value was 58%; for `COc1ccc(CCN(C)CCCN2CCC(NC(=O)c3cccc4c(=O)c5ccccc5[nH]c34)CC2)cc1OC.O=C(O)C(=O)O`, 72%; for `COc1ccc(-c2ccc(NC(=O)c3cccc(Cl)c3)cc2)cc1CN(C)CCO.O=C(O)C(F)(F)F`, 52%.
Consider `CC(=O)Nc1cccc(NC(=O)CSc2ccc(-c3nc4ccccc4[nH]3)cn2)c1`, for which the Inhibition was 73%.
Compound `COc1cccc(CN2CCCN(Cc3cccc(NC(=O)c4cc5ccccc5s4)c3)CC2)c1.O=C(O)C(F)(F)F` yielded an Inhibition of 16%.
Compound `CCCCc1ccc(NC(=O)Nc2cccc(CCNCc3ccccc3)c2)cc1.O=C(O)C(F)(F)F` had an Inhibition of 13%.
As for `Br.COc1ccc(OC)c2c1CCN(C)C2Cc1cccc2ccccc12` (stereo not given), the Inhibition came to 79%.
For `CCN(CC)CCN(Cc1ccc(-c2ccc(Cl)s2)cc1)C(=O)Cn1c(CCc2cccc(F)c2F)nc(=O)c2ccccc21.O=C(O)C(O)C(O)C(=O)O` the value was 27%.
The result for `O=C(O)C(F)(F)F.OCCN1CCN(Cc2cccc(-c3cccc(-c4nc5cc(F)ccc5[nH]4)c3)c2)CC1` reads 99%.

The record behind these values is ChEMBL document CHEMBL1157539, “Thousands of chemical starting points for antimalarial lead identification” (Nature, 2010).
